Among all 21,000 compounds or so, fewer than 10 showed an effect of 50% or more. A selection follows. Potency and affinity values are given separately.
Test system: Acinetobacter baumannii
Conditions: Concentration 300 ug.mL-1; ASSAY_TEST Inhibition of Bacterial Growth; detection method Absorption (OD600); MEDIA CAMHB; plate type 384well; NBS; CORNING #3640; time 18 hr

Compound | Inhibition [%]
NS(=O)(=O)N1CCCNCC1 | 17.02
CCN(CC)C(=O)NCC[S+]([O-])C(C)(C)C (stereo not drawn) | 4.98
CN(CCc1ccc(Br)cc1)C(=O)CCCN | 4.12
CNC(=O)c1c(C)cccc1NCCCOC | 4.81
COc1ccc(OCCCC(=O)NCCN(C)C)cc1 | 9.28
COCCN1CCCN(C(=O)C(C)C)CC1 | -1.05
O=C1CN(C(=O)c2ccn(-c3ccccc3)n2)CCN1 | 1.11
NC1CCN(CC(=O)N2CCOCC2)CC1 | 3.07
CC(O)(CN)C(F)(F)F (stereo not drawn) | -3.1
CC(N)CCNS(=O)(=O)c1ccccc1 (stereo not drawn) | 10.98
NCC(=O)NCc1ccncc1 | 9.5
O=C(Nc1cccc(CN2CCCC2=O)c1)C1CC1 | 1.2
CC(C)CCNC(=O)CCn1cc(Br)ccc1=O | 8.21
COc1ccc(C(=O)NCC2(C)COC2)c(F)c1F | 4.61
CO[C@@H]1CN[C@@H](c2nc(C)no2)C1 | -0.59
COCc1cccc(-c2nc(C3CCOC3)no2)n1 (stereo not drawn) | 9.25
Cc1cc(=O)cc(C(=O)N2CCCC(C)(C#N)C2)o1 (stereo not drawn) | 0.52
CN(CCCS(C)(=O)=O)CC1CCN(CCO)CC1 | 0.5
O=C(c1cncc(F)c1)N1CC(N2CCCCC2)C1 | 2.2
CN(CC1CCOCC1)C(=O)NCc1ccco1 | 4.16
Cn1ccnc1CN(Cc1ccc(CO)o1)C1CC1 | 10.44
Cc1nc(C(C)(C)N)sc1C | 11.05
Nc1nc(CCCNC(=O)Cc2ccsc2)cs1 | 10.16

Compound | Inhibition [%]
Cn1nnnc1SCc1cc(Cl)c2c(c1)OCCO2 | 3.66
O=S(=O)(c1ccco1)N1CCOCc2ccccc21 | 6.19
N#Cc1ccc(OCC(O)CN2CCSCC2)cc1 (stereo not drawn) | 10.14
Cc1cccc(C2NCCNC2=O)c1 (stereo not drawn) | 12.66
COCCN(Cc1cnn(C)c1)C(=O)C1CCNC1 (stereo not drawn) | 2.42
CN1CCN(C(C)(C)CNC(=O)Nc2cn[nH]c2)CC1 | -0.91
O=C(NCCCOC(F)F)NCc1ccc(Br)o1 | 3.72
O=C(NC1CCCOc2ccc(F)cc21)c1c[nH]nn1 (stereo not drawn) | 8.95
COC(=O)CN1CCN(C(=O)N(C)C)CC1 | 20.07
COc1ccc(SCC(=O)NC2CCN(C)CC2)cc1 | 2.47
COCCN(C)C[C@@H]1CN(C(=O)C2CCC2)C[C@@H]1CO | 6.32
CN(CCS(=O)(=O)c1ccc(Cl)cc1)CC(=O)N(C)C | -3.7
CSCC(=O)NC1CCCC1 | 5.49
CCS(=O)(=O)NCCCNS(=O)(=O)c1ccc(C)cc1 | 0.89
COc1ccc(Cl)cc1NC(=O)NC1CCS(=O)(=O)C1 (stereo not drawn) | 6.86
O=C(Nc1ccc(NC(=O)C2CC2)nc1)c1ccsc1 | 12.11
COCCOCC(=O)N(C)C(C)c1ccncn1 (stereo not drawn) | 0.44
CCN(C(=O)CN1CCNC(=O)C1)c1ccc(F)cc1 | 7.47
CNC[C@@H]1C[C@@H](O)CN1 | 4.99
CC(C)c1noc(CN2CCSCC2)n1 | 17.17
Cc1ccc(C(CN)N2CCOCC2)o1 (stereo not drawn) | 1.38
CCc1nc(CNCC2CCN(CCO)CC2)no1 | 11.72
CCN(CC)C(C)CNC(=O)c1csc(NC(C)=O)n1 (stereo not drawn) | 5.75

Compound | Inhibition [%]
COCC(=O)Nc1ccc(-n2cccn2)nc1 | -2.46
CCC(C)(CO)NC(=O)c1sc(COC)nc1C (stereo not drawn) | 6.56
CCC(N)C(=O)N1CCOCC1 (stereo not drawn) | 3.92
CC[C@H](N)C(=O)N1CC(Oc2c(C)cccc2C)C1 | 6.21
O=C(NC1CCCOC1)c1ccc2c(c1)OCCO2 (stereo not drawn) | 9.3
CCCN1CCC(N2CCC(C(N)=O)CC2)CC1 | -0.38
NC1CCN(Cc2ccc(F)c(F)c2)CC1 | 10.51
COc1cn(-c2ccccc2)nc1C(=O)NCC(C)C | 12.56
c1cncc(N2CCCCC2)c1 | 8.5
Cc1cc(CN)n(C)n1 | 8.01
Cc1nc(CC(=O)NCC(C)n2ccnc2)cs1 (stereo not drawn) | 5.87
CCc1noc(C(C)NC(=O)c2cccnc2C)n1 (stereo not drawn) | 6.44
COc1c(F)cccc1CN1C[C@H](O)[C@@H](N(C)C)C1 | 9.85
CC(C)(C)OC(=O)c1ncccc1N | 5.28
CCC(=O)c1ccc(CN)cc1 | 12.11
CSCC(=O)Nc1ccc(C(=O)NCC(F)(F)F)cc1 | 10.77
CC(=O)N1CCN(CCNC(=O)c2cc(Br)c[nH]2)CC1 | 4.86
CNC(=O)C(C)(C)Oc1cccc(Cl)c1 | 6.59
O=C(C1CCC1)N(Cc1ccccn1)C1CC1 | 0.99
Cc1nccn1CC(=O)Nc1ccnn1C | 1.95
CN(C)c1cc(CN)ccn1 | 11.49
CCn1nc(C)cc1C(=O)NCCCc1cccnc1 | 7.13
O=C1CC(C(=O)N2CCCC3(CCCCC3)C2)CCN1 (stereo not drawn) | 7.27

Compound | Inhibition [%]
CCN(C)CCNC(=O)c1ccncc1I | 5.97
O=C(c1ccco1)N1C[C@H](O)[C@@H](N2CCCCC2)C1 | 9.48
CNC(=O)c1cnc(OCC(F)(F)F)c(Cl)c1 | 1.45
CC(=O)N(C1CC1)C(C)c1ccccn1 (stereo not drawn) | 3.11
O=C1NCCCCC1NS(=O)(=O)N1CCOCC1 (stereo not drawn) | 3.3
CCn1cc(NC(=O)C(C)n2cccn2)cn1 (stereo not drawn) | 0.68
CN(c1cccc(C(N)=O)c1)S(=O)(=O)c1ccccc1 | 7.68
COc1cccc(NC(=O)NCC2CCN(C)CC2)c1 | 9.08
Cc1cnccc1CN | 5.52
CN(Cc1nc(-c2ccc(F)cc2)cs1)CC(O)CO (stereo not drawn) | 8.94
CC(C)CN1CC(CN)OC1=O (stereo not drawn) | 2.13
O=C(CCN1CCc2[nH]cnc2C1)NCc1cccs1 | -3.55
CCNS(=O)(=O)C1CCN(Cc2cc(F)cc(F)c2)C1 (stereo not drawn) | -0.23
C1CC(C2CCOC2)CCN1 (stereo not drawn) | 9.96
CCS(=O)(=O)CCN(C)CCOc1cccc(C#N)c1 | 3.26
CC(N)c1nc2ccccc2n1C (stereo not drawn) | -1.51
CCC(=O)NCCc1noc(COC)n1 | 8.83
CCOc1cccc(C(C)NC(=O)CNC(C)=O)c1 (stereo not drawn) | 8.25
CCC(=O)N1CCN(C(=O)CC2CCCCC2)CC1 | 6.05
CC1Cc2ccccc2N1CCN (stereo not drawn) | 14.26
O=C1Nc2ccccc2C1C1CCNCC1 (stereo not drawn) | 10.09
Cc1cc(C)cc(OCC(=O)N2CCN[C@H](C)C2)c1 | 8.4
CC1=C(c2ccco2)CN(CC(N)=O)CC1 | 3.95

Compound | Inhibition [%]
O=C(Nc1cncc(Br)c1Cl)N1CCC(O)C1 (stereo not drawn) | -0.64
NCc1cccc(N2CC=CC2)c1 | 6.5
O=C(CCN1CCOCC1)Nc1cccc(Cl)c1 | 5.94
O=C(Cn1ccnc1)Nc1ccc(OC(F)F)cc1 | 8
CNC(=O)CSc1nnc(C2CC2)n1C | 5.97
CC(=O)c1c(C)[nH]c(C(=O)OCC(=O)N(C)C)c1C | 5.39
NCc1ccc(-c2ccccc2)o1 | 16.01
CC(C)CCNC(=O)Nc1c[nH]c(=O)[nH]c1=O | 6.3
CCCNC(=O)Cn1ccnc1SC | 10.93
CNC(=O)c1cccc(CN)n1 | 9.63
CN(C)[C@H]1CN(C(=O)c2ccncc2)C[C@@H]1C1CC1 | 10.19
CCn1cnnc1CC1CCCNC1 (stereo not drawn) | 9.33
Cc1ccc(OC2CCN(C(=O)[C@@H](C)N)CC2)cc1 | 3.78
CN[C@@H](C)C(=O)N1CC(Oc2ccccc2OC)C1 | -2.39
CC(C)NC(=O)C(C)N (stereo not drawn) | 9.53
NC(c1ccc(Cl)cc1)c1ncon1 (stereo not drawn) | 6.75
O=C(Cn1ccc(=O)[nH]c1=O)NCc1cccnc1 | 6.41
CCOc1cc(C)ccc1CN | 7.86
c1ncn(-c2ccc(NCC3CCOCC3)cc2)n1 | 5.37
Cc1nn(C)c2nc(NCCC(=O)N3CCCC3)sc12 | 3.37
CNC(=O)[C@H]1CC[C@H](CNC(=O)c2cn[nH]c2)CC1 | 6.17
CC(C)C(=O)N1CCC(N)C1 (stereo not drawn) | 3.38
Cc1nc(CN(C)C(=O)NCc2ccccc2)no1 | 6.9

Compound | Inhibition [%]
CC(C)(C)OC(=O)N1CC(O)C1 | 5.37
COC(=O)c1ccc(NC(=O)N2CCOC(C)C2)cc1 (stereo not drawn) | 6.27
CSc1ccc(OCCN(C)CC(N)=O)cc1 | 7.33
CCOC(=O)c1csc(CNC(=O)c2ccc(C)o2)n1 | 0.25
CN(CCN1CCCC1=O)C(=O)c1ccc(Br)cc1O | 1.38
CN[C@@H](CC(C)C)C(=O)NCCCc1csc(N)n1 | -8.08
COCC(=O)N1CCN(Cc2csc(C)n2)CC1 | 2.61
CCC(NC(=O)C1CC1)(C(N)=O)C(C)C (stereo not drawn) | 2.37
Cc1cccc(NC(=O)C2COCCO2)c1 (stereo not drawn) | 1.93
CC(=O)N1CCCC(C(=O)NCCc2nnc(C)s2)C1 (stereo not drawn) | 6.35
O=C(OCCC1CCCO1)c1ccncc1 (stereo not drawn) | -0.58
O=C(CCC(F)(F)F)N[C@H]1CCCNC1 | 10.33
CC(=O)N(C)CC(=O)Nc1ccccc1N1CCCC1 | 8.57
CN(C)c1nccc(N(C)CCn2cccn2)n1 | 7.7
CCN(C(=O)c1ccc(-c2ccco2)[nH]c1=O)C1CC1 | 3.27
COCC(=O)Nc1ccc(OCc2ccccn2)cc1 | 4.72
COc1ccc(OCCN2CCNCC2)cc1 | 8.28
CC(=O)NC(C(=O)N1CCSCC1)C(C)C (stereo not drawn) | 3.97
